# Test results taken from the supplement of paper PMC6135742.
# Counter-ions that a name gives are not always drawn. The full ranking holds about 2,600 compounds; the median of “total cell number (DAPI+ nuclei) relative to DMSO vehicle control” is about -1.4, and the lowest 2% start at about -23. The sample as a whole holds a higher share of the lowest values than the screen did.
# Test system: jimpy (Plp1 jimpy) mouse iPSC-derived oligodendrocyte progenitor cells
# Assay: total cell number (DAPI+ nuclei) relative to DMSO vehicle control (SDs above negative control mean); higher = more surviving cells
# Settings: 10 µM; 3 days
# Description: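 Primary phenotypic screen of >3,000 bioactive compounds (Selleck L1700 and Sigma LO1280 libraries) at a single dose of 10 µM. Compounds were added to jimpy (Plp1 mutant) mouse iPSC-derived OPCs at the start of thyroid hormone-induced oligodendrocyte differentiation, one well per compound in 384-well plates. After 3 days cells were stained for MBP, Sox10 and DAPI and imaged with an Operetta system. MBP+ oligodendrocyte number and total cell number were expressed as the number of SDs above the mean of the DMSO negative control on the same plate (n=16 control wells per plate). Hits were defined as >=4 SD for oligodendrocytes and >=2 SD for total cells.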
row,Structure (SMILES),total cell number
1,CC[C@@]1(O)C(=O)OCc2c1cc1n(c2=O)Cc2cc3ccccc3nc2-1 [Camptothecin],-22.6
2,CC[C@@]1(O)C(=O)OCc2c1cc1n(c2=O)Cc2cc3ccccc3nc2-1 [(S)-(+)-Camptothecin],-9.49
3,"CC1C2Cc3ccc(O)cc3C1(C)CCN2CC1CC1 (single isomer, unassigned; (+)) [(+)-Cyclazocine]",-1.89
4,CC(C)C1CNC(C(=O)O)C1CC(=O)O (stereo unspecified) [Dihydrokainic acid],-0.564
5,Cc1cc([C@@H]2CCCN2C)on1 [ABT-418 hydrochloride],-4.48
6,"Clc1ccc(N2CCN(Cc3c[nH]c4ncccc34)CC2)cc1 [L-745,870 hydrochloride]",-5.68
7,COC[C@H]1OC(=O)c2coc3c2[C@@]1(C)C1=C(C3=O)C2CCC(=O)[C@@]2(C)C[C@H]1OC(C)=O (stereo partly specified) [Wortmannin from Penicillium funiculosum],-3.09
8,CC[C@@H]1/C=C/C=C/C[C@H](C)[C@H](O)[C@](C)(O)C(=O)[C@H](C)[C@@H](O)[C@H](C)C(=O)[C@H](C)[C@@H](O)[C@H](C)/C=C/C(=O)O[C@H]2[C@@H](C)[C@@H](CC1)O[C@@]1(CC[C@@H](C)[C@@H](C[C@H](C)O)O1)[C@@H]2C [Oligomycin A],-27.5
9,NC(Cc1cc(O)c(O)cc1O)C(=O)O (racemic) [6-Hydroxy-DL-DOPA],-2.36
10,O=c1ccc2[nH]cc(C3=CCNCC3)c2[nH]1,0.673
11,CC1=NN=C(c2ccc(N)cc2)c2cc3c(cc2C1)OCO3,-0.785
12,CO[C@H]1CC[C@@H](O[C@H]2C[C@H]([C@]3(C)CC[C@]4(C[C@H](O)[C@@H](C)[C@@H]([C@@H](C)/C=C(\C)C(=O)[C@H](C)C[C@H](C)C(=O)O)O4)O3)O[C@]3(O[C@@H]([C@H]4O[C@@](O)(CO)[C@H](C)C[C@@H]4C)C[C@@H]3C)[C@@H]2C)O[C@@H]1C [Nanchangmycin],-27.5
13,COc1cc(C(O)CN)ccc1O (racemic) [(±)-Normetanephrine hydrochloride],-1.67
14,COc1cc2c(cc1OC)C1CC(=O)C(CC(C)C)CN1CC2 (stereo unspecified) [Tetrabenazine],-0.277
15,"CC(N)C(O)c1ccc(O)c(O)c1 (single isomer, unassigned; (-)) [(-)-alpha-Methylnorepinephrine]",-0.161
16,CCCCC/C=C\C/C=C\C/C=C\C/C=C\CCCC(=O)NCc1ccc(O)c(OC)c1 [Arvanil],-8.09
